Only some compounds are listed: those with a hit (about 8% of all), similar ones and a draw of the others.
KB-3-1 cytotox: KB-3-1 parental cell cytotoxicity. AID 1347075. Potency, µM (top dose mostly 46.1 µM), hits mostly cytotoxic. KB-3-1 viability, CellTiter-Glo ATP luminescence, 72 h. hit rate 1.4% among 400,000; further: nearly all actives have a fitted effect of over 60% in size
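Viability of parental KB-3-1 cells, measured by CellTiter-Glo luminescence, followed a 72 h incubation at 37 °C with pinned compounds in phenol-red-free DMEM containing 10% FBS.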
MCF10A rerep: inducers of DNA re-replication in MCF 10A breast cells; hit rate 2.9% among 350,000; Potency, µM (series often up to 46.1 µM), usual class: activators; MCF 10A DNA re-replication, Hoechst nuclear intensity, 48 h; AID 624296; further: nearly all actives have a fitted effect of over 50% in size
SW480 rereplic: induces DNA re-replication in SW480 colon adenocarcinoma cells; hit rate 1.8% among 340,000; AID 624297; SW480 DNA re-replication, Hoechst DNA content imaging, 48 h; Potency, µM (doses to about 46.1 µM), actives largely listed as activators; further: nearly all actives have a fitted effect of over 55% in size
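Image-based DNA-content assay: after two days of treatment, nuclei were labelled with the DNA dye Hoechst and imaged, and hits were compounds raising the count of nuclei showing high fluorescence intensity.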
HT1080 IDH1KD tx: toxicity to HT-1080 IDH1 knockdown cells (counter line); HT-1080 IDH1 knockdown viability, ATP luminescence, 48 h; Potency, µM (series often up to 46.1 µM), hits mostly cytotoxic; hit rate 2% among 360,000
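Cytotoxicity counter-line: IDH1KD HT-1080, 48 h, CellTiter-Glo. Curves classed by r2, magnitude and activity.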
KB-V1 cytotox: KB-V1 MDR subline cytotoxicity; KB-V1 MDR cells viability, CellTiter-Glo, 72 h; Potency, µM (series often up to 46.1 µM), usual class: cytotoxic; hit rate 3.4% among 400,000; AID 1347076; further: nearly all actives have a fitted effect of over 60% in size
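Compound-treated KB-V1 multidrug-resistant cells, 72 h, 37 degrees C; viability by CellTiter-Glo. Fitted qHTS curves give the values.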
HT1080NT lethal: kills 2HG-producing HT-1080-NT fibrosarcoma cells | Potency, µM (titrated, usually from 46.1 µM), usual class: cytotoxic | HT-1080-NT fibrosarcoma viability, CellTiter-Glo ATP luminescence, 48 h | hit rate 1.6% among 360,000;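 further: NT is the 2HG producing partner of a matched IDH1 knockdown line; nearly all actives have a fitted effect of over 55% in size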
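Compounds were tested in concentration-response format on HT-1080-NT cells for 48 hours at 37 degrees C. Cell viability came from CellTiter-Glo luminescence; curves were classified by r2, response magnitude and activity.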
Numbers stand for hits; i = inactive; ? = inconclusive; nt = no result shown; [ ] = remark or other dose. The call rests on the fitted dose curve; in most records, active means well fitted curve in the direction sought with a large enough effect; inconclusive means small, poorly fitted or top-dose-only effect, or another doubt; inactive means no such curve, though single readings can be large; an effect the other way counts as inactive or inconclusive.

SMILES | KB-3-1 cytotox | MCF10A rerep | SW480 rereplic | HT1080 IDH1KD tx | KB-V1 cytotox | HT1080NT lethal
O=C(CN1C(=O)c2ccccc2S1(=O)=O)Nc1ccc(S(=O)(=O)Nc2ncccn2)cc1 | i | i | i | i | i | i
CC(=O)Nc1cccc(NC(=O)CSc2ncc(-c3ccc(Cl)cc3)n2Cc2ccco2)c1 | ? | 16.4µM | i | ? | ? | ?
Cc1oc(-c2ccc(Cl)cc2)nc1CN1CCCC(C(=O)NCc2ccccn2)C1 (stereo not drawn) | i | i | i | i | i | i
C/C(=N\OCC(=O)Nn1c(C)nc2ccccc2c1=O)c1cccs1 | i | i | i | i | i | i
COc1ccc2c(c1)OC[C@H]1[C@H]2N2C(=O)c3cc(Cl)ccc3NC(=O)[C@@]2(C)[C@H]1c1ccccc1 | i | i | ? | i | i | i
Cc1cc(C)cc(NC(=O)N2CCN(C(=O)c3nsc4ccccc34)CC2)c1 | i | nt | nt | nt | i | nt
O=C1NN=C(c2ccccc2)CC1c1ccc(Cl)cc1Cl (stereo not drawn) | i | ? | 18.4µM | i | i | i
O=C(/C=C/c1ccccc1Cl)NCc1ccccc1 | i | i | ? | i | i | i
O=C(Nc1ccc(F)cc1F)N1CCCN(c2ccc([N+](=O)[O-])cn2)CC1 | i | i | i | i | i | i
CCOC(=O)c1ccc(S(=O)(=O)Nc2ccccc2-c2nnn(CC)n2)cc1 | i | i | i | i | 16.4µM | i
CC1CCC(C(C)C)C(OCC(O)CN2CCN(Cc3ccccc3)CC2)C1 (stereo not drawn) | ? | ? | ? | ? | ? | 23.1µM
CN(C)CCNC(=O)c1cc2c(s1)-c1ccccc1OC2 | i | ? | i | ? | i | ?
Nc1nonc1-n1nnc(C(=O)N/N=C/c2ccc(Cl)cc2Cl)c1CN1CCOCC1 | i | i | i | i | i | i
Cc1ccc2oc(-c3ccc(C)c(NC(=O)COc4ccc(Cl)cc4)c3)nc2c1 | i | nt | nt | nt | i | nt
Brc1ccc2c(c1)CN1CCCC1=N2 | i | ? | i | i | i | i
O=C(/C=C/c1cccc2ccccc12)c1ccncc1 | 2.9µM | 12µM | ? | ? | 2.6µM | ?
OCC1(Cc2cccc(Cl)c2)CCCN(Cc2cnn(-c3ccccc3)c2)C1 (stereo not drawn) | i | ? | i | i | i | i
COc1ccc(/C(O)=C/C(=O)C(=O)Nc2c(C)n(C)n(-c3ccccc3)c2=O)cc1 | i | ? | i | i | 16µM | i
O=Cc1cc2ccccc2nc1SCc1ccc(Cl)cc1 | 6.51µM | ? | ? | 7.31µM | ? | 5.17µM
COc1ccc(C(=O)C[n+]2ccc3c(c2)nc(-c2ccc(OC)cc2OC)n3C)cc1 | 15µM | ? | i | ? | i | i
Cc1occc1C(=O)O/N=C(\N)c1ccccc1 | i | i | i | ? | ? | ?
O=C(Nc1ccccc1)Nc1ccc(Cl)c([N+](=O)[O-])c1 | ? | 14.6µM | ? | i | ? | i
CCOc1cc(C(=O)Nc2ccc3c(c2)n(C)c(=O)c(=O)n3C)cc(OCC)c1OCC | i | nt | nt | nt | i | nt
O=C(Cn1c(=O)c2sccc2n(Cc2cccc([N+](=O)[O-])c2)c1=O)NCCc1ccccc1 | i | i | i | ? | 8.2µM | i
C=CCNC(=O)/C(C#N)=C/c1ccccc1[N+](=O)[O-] | i | i | ? | i | i | i
SMILES | KB-3-1 cytotox | MCF10A rerep | SW480 rereplic | HT1080 IDH1KD tx | KB-V1 cytotox | HT1080NT lethal
CCCCc1c(Cc2ccccc2)ncn1CCc1ccccc1OC | 21µM | nt | nt | 18µM | 18µM | ?
CCOc1ccccc1CNc1ccc(O)cc1 | ? | ? | ? | ? | i | 23µM
CCOC(=O)CN(C(=O)CNC(=O)c1cccs1)C(C(=O)NC1CCCCC1)c1cccs1 (stereo not drawn) | i | i | i | i | 21µM | i
COc1cc(/C=C/c2ccc3cccc(O)c3n2)cc(OC)c1OC | ? | ? | i | 6.5µM | ? | 8.2µM
CC(C)CNC(=O)c1ccccc1NC(=O)/C=C/c1cccc([N+](=O)[O-])c1 | i | i | i | i | i | ?
COc1cc(O)sc1C=Nc1ccc(Cl)cc1Cl | i | ? | i | i | 20.6µM | i
O=[N+]([O-])c1ccc(OCc2nnc(-c3ccccc3)o2)cc1 | i | i | i | i | i | i
Cc1cc(C)c(C)c(S(=O)(=O)N2CCN(c3ccccn3)CC2)c1C | i | i | i | i | ? | i
Cc1ccccc1CN1C(=O)c2ccccc2S1(=O)=O | i | 23.1µM | i | i | i | i
CCCC(=O)Nc1ccc(C(=O)Nc2cccc(OC)c2)cc1 | i | i | i | i | i | i
CC(=O)N1CCc2c(sc3c2c(=O)n(Cc2ccccc2)c(=O)n3CC(=O)Nc2ccc(C)c(F)c2)C1 | i | nt | nt | nt | i | nt
CCCc1nc(-c2ccc(-c3ccc(F)cc3)cc2)no1 | i | i | i | i | 21µM | i
Cc1cc(N2CCN(C)CC2)nc2ccc(NC(=S)N3CCCCC3)cc12 | i | 18.4µM | ? | i | i | i
CN(Cc1cc(Cl)cc(Cl)c1O)Cc1c(O)ccc2ccccc12 | i | 23.1µM | ? | ? | i | i
COc1ccc2ccccc2c1/C=N/n1cnnc1 | i | i | i | i | i | i
COc1ccc(CN2CCN(CC3CC3)CC2CCO)c(C)c1C (stereo not drawn) | i | 26µM | i | i | i | i
O=C(Nc1ccccc1O)c1cccc(S(=O)(=O)Nc2ccccc2O)c1 | i | i | i | i | i | i
CCOC(=O)C1=C(N)n2c(s/c(=C\c3ccncc3)c2=O)=C(C(=O)OCC)C1c1ccncc1 (stereo not drawn) | i | i | i | i | i | i
CC(=O)OCC(OC(C)=O)C(OC(C)=O)C(OC(C)=O)C(=O)Nc1ccccc1 (stereo not drawn) | i | ? | ? | i | i | i
CN(C(=O)COC(=O)CNC(=O)c1sc2ccccc2c1Cl)C1CCS(=O)(=O)C1 (stereo not drawn) | i | i | i | i | ? | i
O=C(Nc1nc2nccc(-c3ccccc3)n2n1)C(Cl)(Cl)Cl | i | i | i | i | i | i
CC(C(=O)NCc1cccc(Cl)c1)N1C(=O)c2ccccc2C1=O (stereo not drawn) | i | i | i | i | i | i
COc1ccc2ccccc2c1/C=N/NC(=S)Nc1cc(S(=O)(=O)N2CCOCC2)ccc1N1CCOCC1 | ? | ? | ? | i | i | i
Cc1ccc2c(c1)nnn2C1CCN(S(=O)(=O)c2ccc3ccccc3c2)CC1 | i | i | i | ? | 21µM | ?
COc1cc(OC)c(C2C=C(c3ccc(C)cc3)Nc3c(C(=O)Nc4ccccc4)cnn32)cc1OC (stereo not drawn) | i | nt | nt | nt | i | nt
Cc1[nH]c2ccccc2c1C(c1ccccn1)N1CCC(C)CC1 (stereo not drawn) | 18.4µM | i | i | i | ? | i
O=C(N/N=C/c1c[nH]c2ccccc12)c1cc(-c2ccccc2)n[nH]1 | i | i | i | ? | i | ?
